Reference: PubChem BioAssay
Active and inactive are the calls of the source.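 How the source made its calls, unless noted: active means luciferase signal above three times the same-plate solvent-only control wells; inactive means the rest.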

target: 6-phosphogluconate dehydrogenase, decarboxylating (Homo sapiens) (UniProt P52209); assay: inhibition of human phosphogluconate dehydrogenase – biochemical, recombinant enzyme, NADPH absorbance, primary screen (AID 1159550;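 active means at least 20% inhibition of 6-phosphogluconate dehydrogenase activity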); conditions: recombinant 6PGD, NADPH absorbance 341 nm; at 10 µM; active compounds read high
Sequence (P52209 whole entry, looked up): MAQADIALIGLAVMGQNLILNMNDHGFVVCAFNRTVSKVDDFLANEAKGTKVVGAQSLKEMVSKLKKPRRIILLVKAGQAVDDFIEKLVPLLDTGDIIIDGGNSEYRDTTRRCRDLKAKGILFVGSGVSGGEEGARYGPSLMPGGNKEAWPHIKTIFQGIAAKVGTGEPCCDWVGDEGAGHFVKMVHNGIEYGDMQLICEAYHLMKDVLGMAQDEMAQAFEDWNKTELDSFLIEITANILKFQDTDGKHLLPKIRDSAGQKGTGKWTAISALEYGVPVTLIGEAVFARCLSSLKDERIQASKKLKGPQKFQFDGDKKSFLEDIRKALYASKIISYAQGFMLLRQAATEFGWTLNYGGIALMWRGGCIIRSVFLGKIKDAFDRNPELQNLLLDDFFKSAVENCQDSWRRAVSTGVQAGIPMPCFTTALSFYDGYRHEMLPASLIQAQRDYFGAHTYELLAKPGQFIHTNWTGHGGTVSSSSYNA

inhibition, inactive:
COc1cc(O)c2c(=O)c(O)c(-c3ccc(O)c(O)c3)oc2c1 4.95%, COc1ccc(-c2oc3cc(O[C@@H]4O[C@H](CO)[C@@H](O)[C@H](O)[C@H]4O)c(OC)c(O)c3c(=O)c2OC)cc1O -33.5%, COc1cccc2c1CCC1=CC(=O)CC[C@@]12C -1.6%

target: Mitogen-activated protein kinase 7 (Homo sapiens) (UniProt Q13164); assay: Gal4-ERK5 driven luciferase induction – cell-based, HTS, primary screen (AID 1508626); conditions: HeLa Gal4-ERK5 transactivation, 18 h, at 5 µM, active compounds read high;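 further: luciferase driven by Gal4-ERK5 fusion binding five Gal4 sites before minimal TATA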
Sequence (Q13164 whole entry, looked up, the tested form may be a part): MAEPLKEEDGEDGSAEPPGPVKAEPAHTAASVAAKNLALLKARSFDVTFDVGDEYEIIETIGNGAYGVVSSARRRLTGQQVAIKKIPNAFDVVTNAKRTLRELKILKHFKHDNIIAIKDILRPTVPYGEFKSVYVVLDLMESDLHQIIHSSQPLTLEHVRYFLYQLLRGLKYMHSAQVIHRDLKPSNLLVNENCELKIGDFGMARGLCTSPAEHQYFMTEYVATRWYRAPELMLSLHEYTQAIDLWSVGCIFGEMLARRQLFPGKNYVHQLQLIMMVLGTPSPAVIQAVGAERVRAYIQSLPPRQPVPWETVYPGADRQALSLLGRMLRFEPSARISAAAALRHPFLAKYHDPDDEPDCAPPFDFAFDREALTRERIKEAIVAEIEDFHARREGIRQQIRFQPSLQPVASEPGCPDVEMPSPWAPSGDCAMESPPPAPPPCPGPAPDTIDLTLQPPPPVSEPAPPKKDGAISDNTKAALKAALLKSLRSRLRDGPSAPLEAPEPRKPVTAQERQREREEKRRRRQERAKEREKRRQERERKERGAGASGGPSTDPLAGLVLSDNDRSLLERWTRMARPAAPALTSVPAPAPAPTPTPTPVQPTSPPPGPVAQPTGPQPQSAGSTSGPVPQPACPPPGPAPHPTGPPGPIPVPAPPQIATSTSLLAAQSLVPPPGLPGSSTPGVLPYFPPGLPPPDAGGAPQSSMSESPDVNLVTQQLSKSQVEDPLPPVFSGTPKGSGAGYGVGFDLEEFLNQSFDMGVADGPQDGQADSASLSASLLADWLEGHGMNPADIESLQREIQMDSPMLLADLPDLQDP

Luciferase signal, inactive:
C[C@@H]1CC[C@H]2C(C)(C)[C@H]3C[C@@]12CC[C@@]3(C)O 28 AU, COC(=O)C[C@H]1C(C)(C)C2(O)OC34CC2C(=O)[C@]1(C)C3CC[C@]1(C)C4=CC(=O)O[C@H]1c1ccoc1 (some centres not stated) 20 AU, COC(=O)[C@]1(C)CCC[C@]2(C)c3ccc(C(C)C)cc3C(=O)CC12 (some centres not stated) 32 AU, C[C@H](CCC(=O)O)[C@H]1CC[C@H]2[C@@H]3CC[C@@H]4C[C@H](O)CC[C@]4(C)[C@H]3C[C@H](O)[C@]12C 28 AU, COC(=O)C(O)c1ccccc1 (configuration not stated) 28 AU, COc1cc(OC)c2c(=O)c(-c3ccccc3)coc2c1 68 AU, CC(C)=CCC/C(C)=C\CO 60 AU, COc1ccc(-c2coc3cc(OC)cc(OC)c3c2=O)cc1 60 AU, CC(=O)Oc1c(-c2ccccc2)oc2c(CC=C(C)C)c3c(c(OC(C)=O)c2c1=O)C=CC(C)(C)O3 40 AU, O=c1oc2ccccc2cc1O 36 AU, CC(=O)NC(Cc1c[nH]c2ccccc12)C(=O)O (configuration not stated) 64 AU, COc1ccc(CC(=O)c2ccc(O)cc2O)cc1 76 AU, COc1ccc(-c2cc(=O)c3cc(OC)ccc3o2)cc1 40 AU, COc1ccc2ccc(=O)oc2c1 44 AU, COC1=C(O)c2cc3oc(C(C)=O)c(O)c3c(O)c2C(=O)C1=O 52 AU, CC1(C)CC[C@]2(C)CC[C@]3(C)C(=CC[C@@H]4[C@@]5(C)CC[C@H](O)C(C)(C)[C@@H]5CC[C@]43C)[C@@H]2C1 20 AU, C/C=C(/C)C(=O)O[C@@H]1c2c(ccc3ccc(=O)oc23)OC(C)(C)[C@@H]1OC(C)=O 56 AU, COS(C)(=O)=O 124 AU, C/C1=C\CCC(=O)C2CC(C)(C)C2CC1 (configuration not stated) 60 AU, NC(=O)NCCC[C@H](N)C(=O)O 72 AU, CC(C)c1c(O)ccc2c1CCC1[C@@](C)(C=O)CCC[C@]21C (some centres not stated) 16 AU, CC(=O)O[C@@H]1C[C@H]2C(C)(C)[C@@H](O)CC[C@]2(C)[C@H]2CC[C@@]3(C)[C@H](c4ccoc4)OC(=O)[C@H]4O[C@]43[C@@]21C 108 AU, CC1(C)C(=O)C=C[C@@]2(C)C1C=C[C@]1(C)C2CC[C@@]2(C)[C@H](c3ccoc3)OC(=O)C3OC321 (some centres not stated) 40 AU, COC1=C[C@@H](C)[C@@H]2C[C@H]3OC(=O)C[C@H]4C(C)=C(OC)C(=O)[C@H]([C@@]2(C)C1=O)[C@@]34C 40 AU, CC(=O)O[C@@H]1c2c(ccc3ccc(=O)oc23)OC(C)(C)[C@@H]1OC(=O)CC(C)C 188 AU, COC(=O)C[C@H]1C2(C)CC34OC5(C)O[C@@]6([C@H](OC(C)=O)C(OC(C)=O)[C@]7(C)C(/C(=C(/O)C(C)C)C(=O)O[C@H]7c7ccoc7)[C@@]6(O5)[C@H](OC(C)=O)[C@@]3(O)C2OC(=O)C(C)C)[C@]14C (some centres not stated) 24 AU, COC(=O)C[C@H]1C(C)(C)[C@@H](O)[C@@H]2CC3=C4CC(O)O[C@@H](c5ccoc5)[C@]4(C)CCC3[C@@]1(C)C2=O (some centres not stated) 36 AU, Cc1cc(=O)c2c(O)cc(O)c(C)c2o1 132 AU, COc1cc(C/C=C/c2ccccc2)c(OC)cc1O 56 AU, CC(C)CCC[C@@H](C)[C@H]1CC[C@H]2[C@@H]3C[C@@H](O)[C@@]4(O)C[C@@H](O)CC[C@]4(C)[C@H]3CC[C@]12C 88 AU, C[N+]1(C)C[C@H](O)C[C@H]1C(=O)[O-] 60 AU, CC(=O)OC(C)(C)[C@@H]1Cc2cc3ccc(=O)oc3cc2O1 40 AU, CC[C@H](CC[C@@H](C)[C@H]1CC[C@H]2[C@@H]3CC=C4C[C@@H](OC(C)=O)CC[C@]4(C)[C@H]3CC[C@]12C)C(C)C 36 AU, COc1cc(C)c(C(=O)O)c(O)c1 80 AU, CC(=O)OC1CCC2(O)CC1(C)CCC1C2CC1(C)C (configuration not stated) 36 AU, CC1(C)C2CC(=O)O[C@@]3(C)C4=CC(=O)O[C@@H](c5ccoc5)[C@]4(C)CCC3[C@@]2(C)C=C[C@H]1O (some centres not stated) 20 AU, COc1cc(O)c2c(=O)c(O)c(-c3ccc(O)c(O)c3)oc2c1 144 AU, COc1ccc(-c2oc3cc(O[C@@H]4O[C@H](CO)[C@@H](O)[C@H](O)[C@H]4O)c(OC)c(O)c3c(=O)c2OC)cc1O 172 AU, COc1cccc2c1CCC1=CC(=O)CC[C@@]12C 40 AU
